Source: PubChem BioAssay AID1259415 (National Center for Advancing Translational Sciences (NCATS), 2018)
Among all 410,000 compounds or so, about 18,000 (4.4%) were called active. Another 7% or so got no clear call; they are omitted. The full list was thinned out, with actives kept by preference. A number with no mark means an inactive call. No stated cut-off is given here; in the data, active means activity change below about -60%; inconclusive means no clear call, values can overlap the other calls; inactive means above about -39%.

experiment: qHTS Assay for inhibitors of the human cytomegalovirus (HCMV); conditions: HFF cells, HCMV-luciferase reporter, 72 h; at 57.5 µM; stronger effect = lower value
Method in brief: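 Luciferase read-out from HCMV-luciferase-infected HFFs (MOI 1 PFU/cell) 72 h post infection at 37C; compounds added after 16 h cell attachment; activity normalized between buffer-only basal and Salinomycin (10uM) inhibitor controls.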
On the % scale 0 is the no-effect control and ±100 the full control effect.

In the case of `COc1ccc(-c2nc3ccccc3c(=O)n2CCc2ccc(O)cc2)cc1`, the activity change, negative = inhibition is reported as -62% (active).
For `Cc1ccc(C(=O)NC(=S)Nc2ccc(N3CCOCC3)cc2)cc1`, the activity change, negative = inhibition was -103% (active).
With `CCC1CCCCN1CCCNC(=O)c1cc2c(Cl)nc3ccccc3c2s1` (stereo not given) the activity change, negative = inhibition was -99.5% (active).
With `COC(=O)c1c(NC(=O)CN2CCN(S(=O)(=O)c3ccccc3[N+](=O)[O-])CC2)sc2c1CCC(C)C2` (stereo not given) the activity change, negative = inhibition was -60.3% (active).
With `CCOc1ccc(Br)cc1CSC(=N)N` the activity change, negative = inhibition was -73.3% (active).
With `Cc1ccc(NC(=O)N2CCC(c3nc4c(nnn4Cc4c(F)cccc4Cl)c(=O)[nH]3)CC2)cc1` the activity change, negative = inhibition was -65.5% (active).
In the case of `O=C(OC12CC3CC(CC(C3)C1)C2)c1ccc(NCc2cc(O)ccc2O)cc1`, the activity change, negative = inhibition is reported as -100% (active).
In the case of `Cc1ccc(Cc2cnc(NC(=O)/C(C#N)=C/c3ccc(-c4cccc([N+](=O)[O-])c4)o3)s2)cc1`, the activity change, negative = inhibition is reported as -61.6% (active).
In the case of `N#C/C(=C\c1ccc(-c2cccc([N+](=O)[O-])c2)o1)C(=O)NCCN1CCOCC1`, the activity change, negative = inhibition is reported as -67.8% (active).
In the case of `CC(C)c1ccc(S(=O)(=O)N2CCC3(CC2)OCCO3)cc1`, the activity change, negative = inhibition is reported as -60.4% (active).
With `NC(=S)NN=Cc1ccc(OC(=O)COc2cc(Cl)c(Cl)cc2Cl)cn1` the activity change, negative = inhibition was -75.3% (active).
With `CCOC(=O)CC1(NC(=O)c2cc(COc3cncc(Cl)c3)on2)CCCCC1` the activity change, negative = inhibition was -73.4% (active).
With `C=CCC1(CC=C)CCCN1C(=O)c1cc(COc2ccc(-n3cncn3)cc2)on1` the activity change, negative = inhibition was -87.7% (active).
With `CCCCC(=O)NC(c1ccc(OC)c(OC)c1)c1ccc2cccnc2c1O` (stereo not given) the activity change, negative = inhibition was -103% (active).
With `N#C[C@]1(S(=O)(=O)c2ccccc2)C[C@@H]2ON=C(c3cccc(Br)c3)[C@@H]2C1` the activity change, negative = inhibition was -79.5% (active).
For `Cc1noc(/C=C/c2ccco2)c1S(=O)(=O)N1CCC(C(=O)Nc2ccc(Cl)cn2)CC1`, the activity change, negative = inhibition was -79.9% (active).

In order of falling activity change, negative = inhibition:
1. O=C(c1ccccc1F)N1CCC(c2nc3c(nnn3Cc3cccc(F)c3)c(=O)[nH]2)CC1  67.9%
2. COc1ccccc1N1CCN(S(=O)(=O)CCNC(=O)COc2ccc(F)cc2)CC1  65.8%
3. O=C(COc1cc(Cl)c(Cl)cc1Cl)NC(=O)NC1CCCC1  65.3%
4. CCOC(=O)CC1COCCN1C(=O)c1cc(COc2ccc(F)c(F)c2)on1 (stereo not given)  53.9%
5. Cc1nc2ccccc2c2oc(C(=O)NCCCN3CCC(C)CC3)cc12  52.7%
6. Cc1ccc(Cn2nnc3c(=O)[nH]c(C4CCN(S(=O)(=O)/C=C/c5ccccc5)CC4)nc32)cc1  48.5%
7. Cc1noc(/C=C/c2ccco2)c1S(=O)(=O)N1CCC(C(=O)N2CCc3ccccc32)CC1  47.1%
8. CCCOC1CCCN(C(=O)c2cc(COc3cncc(Cl)c3)on2)C1 (stereo not given)  45.7%
9. COc1cccc(CNC(=O)Cn2c(=O)c3cccn3c3ccc(F)cc32)c1OC  44.7%
10. COc1cccc(OCCn2c(-c3ccc(Br)cc3)nc3ccccc3c2=O)c1  43%
11. COc1ccccc1OCCCn1c(-c2ccc(Cl)cc2)nc2ccccc2c1=O  39.4%
12. COC(=O)c1ccc(NC(=S)NN2CCOCC2)cc1  35.3%
13. CCOc1ccccc1CNC(=O)c1ccc2c(c1)nc1n2CCC(C)C1 (stereo not given)  33.3%
14. CCOC(=O)c1ccc(-c2ccc(/C=C(\C#N)C(=O)Nc3ccc(C)cc3)o2)cc1  31.4%
15. O=C(NCCN1CCN(C(=O)c2cccc([N+](=O)[O-])c2)CC1)C(=O)NCc1ccc(Cl)cc1  27.7%
16. Cc1ccc2nc(COc3cccc(NC(=O)Nc4ccc(C)c(Cl)c4)c3)cc(=O)n2c1  26.6%
17. Cc1ccccc1NC(=O)Cn1c(=O)n(CCc2ccccc2)c(=O)c2ccccc21  24.5%
18. Cc1ccc(OCCSc2nc(-c3cccs3)nc3cc(=O)[nH]n23)cc1Cl  22.8%
19. CCCNC(=S)N1CCC(NC(=O)C23CC4CC(CC(C4)C2)C3)CC1  20%
20. CC1COC2C(O1)N(S(C)(=O)=O)CCN2S(C)(=O)=O (stereo not given)  17.4%
21. Cc1cccc(N2CCN(S(=O)(=O)c3ccc4[nH]c5c(c4c3)CCCCC5)CC2)c1C  16.6%
22. CCOc1ccc(Br)cc1S(=O)(=O)Nc1cccc(S(=O)(=O)N(CC)CC)c1  14.1%
23. COC(=O)[C@]1(S(=O)(=O)c2ccccc2)C[C@@H]2ON=C(c3ccc(OC)cc3)[C@@H]2C1  13.3%
24. O=C(CSCc1c(Cl)cccc1Cl)NN1C(=O)c2ccccc2C1=O  12.2%
25. Cn1c(=O)oc2cc(S(=O)(=O)CCC(=O)NCCc3ccc(Cl)cc3)ccc21  11.3%
26. COc1ccc(NC(=O)CSc2nnc(-c3nnn(-c4ccc(F)cc4)c3C)o2)cc1  10.5%
27. CCN(CC)S(=O)(=O)c1ccc2c(c1)nc(CN(C)C(=O)Nc1ccc(Cl)cc1)n2C  9.69%
28. O=S(=O)(c1ccc(C2CCCCC2)cc1)N1CCN(c2ccc(Cl)c(Cl)c2)CC1  9.35%
29. Cc1c(Br)c([N+](=O)[O-])nn1CC(=O)Nc1sc2c(c1C(=O)OC(C)C)CCC(C)C2 (stereo not given)  9.26%
30. Cc1ccc2c(c1)N(C(=O)CCC(=O)NCc1ccccc1F)CC(C)O2 (stereo not given)  8.23%
31. CCOC(=O)C1CCCN(C(=O)c2ccc(-n3ccc4ccccc43)s2)C1 (stereo not given)  7.94%
32. Cc1nn(C)c2c1c(C(F)(F)F)cc(=O)n2C(C)C(=O)NCc1ccc(Cl)cc1 (stereo not given)  7.11%
33. COc1ccc(OC)c(CCNC(=O)CCCn2c(=O)c3cccn3c3cccnc32)c1  6.58%
34. Cc1ccc(C(=O)C(=S)N2CCOCC2)cc1  6.2%
35. COC(=O)c1c(NC(=O)CCCOc2ccccc2)sc2c1CCC(C)C2 (stereo not given)  5.16%
36. CCOC(=O)c1ccc(-c2ccc(/C=C(\C#N)C(=O)Nc3ccc(OCC)cc3)o2)cc1  4.93%
37. Cc1ccc(NC(=O)CCCn2c(=O)c3cccn3c3ccccc32)cc1Cl  4.78%
38. CC1CN(C(=O)c2cc(COc3c(F)cccc3F)on2)CCN1C (stereo not given)  3.63%
39. CCN(CC)c1nn2c(=O)c(C(=O)NCCc3ccccc3)cnc2s1  3.6%
40. Cc1c(NC(=O)Nc2ccc(F)c(Cl)c2)c(=O)n(-c2ccccc2)n1C  1.88%
41. CC(NC(=O)c1cc2c(=O)n3ccccc3nc2n(C(C)C)c1=N)c1ccccc1 (stereo not given)  0.208%
42. Cc1cccc(OCCSc2nc3ccccc3n2CC(=O)N2CCCCC2)c1C  0.117%
43. COc1ccc(NC(=O)CN2CCCN(Cc3ccccc3)S2(=O)=O)cc1  0%
44. CCCCOC(=O)/C(C#N)=C/c1ccc(-c2cccc(C(F)(F)F)c2)o1  -3.64%
45. CCOc1ccccc1NC(=O)CCn1cnnn1  -4.13%
46. COCCNC(=O)c1cccc(-c2nc3c(NC4CCCCC4)nccc3[nH]2)c1  -4.46%
47. COc1ccccc1NC(=O)Cn1cnc2ccc(S(=O)(=O)N3CCC(C)CC3)cc2c1=O  -5.25%
48. COC(=O)/C(=C\Nc1ccccc1)NC(=O)c1ccc(Cl)cc1Cl  -5.36%
49. C[C@H]1CN([C@@H](C)CO)C(=O)CCCn2cc(nn2)CO[C@@H]1CN(C)S(=O)(=O)c1ccccc1C#N  -5.79%
50. Cc1c(C)c(C)c(S(=O)(=O)N2CCC3(CC2)OCCO3)c(C)c1C  -6.48%
51. COc1ccc(CNc2nc(-c3ccc(Cl)cc3)cc(C(F)(F)F)n2)cc1  -7.09%
52. Cc1ccc(Nc2c(-c3ccc(N(C)C)cc3)nc3nc[nH]n23)cc1  -7.65%
53. O=C(NCCN1CCN(Cc2ccccc2)CC1)c1cc2c(=O)[nH]c3ccccc3c2s1  -8.01%
54. CCCN(C(=O)Cn1cc(S(=O)(=O)N2CCN(c3ccccc3F)CC2)c2ccccc2c1=O)c1cccc(C)c1  -13.9%
55. Cc1nn(-c2nc(-c3ccccc3)cc(C(F)(F)F)n2)c(C)c1Cl  -14.9%
56. O=S(=O)(c1ccc(Cl)s1)N1CCC2(CC1)OCCO2  -18.3%
57. COc1ccc(NS(=O)(=O)c2cc3c4c(c2)CC(=O)N4CCC3)cc1Cl  -18.7%
58. O=C(c1cccc(Br)c1)N1CCN(Cc2cc(=O)n3nc(-c4ccccc4)sc3n2)CC1  -19.8%
59. CCCCCCCC(=O)NC(Nc1ccccc1OC)C(Cl)(Cl)Cl (stereo not given)  -23.2%
60. O=C(O)CSc1nccn1-c1cccc(Cl)c1  -24.9%
61. Cc1ccc(CNC(=O)CSc2c(C)cnc3c2c(=O)n(C)c(=O)n3C)cc1  -25%
62. CCN1CCc2nc3sc(C(=O)Nc4ccccc4OC(F)(F)F)c(N)c3cc2C1  -25.3%
63. CCOc1ccc(-n2c(C)nc3c(cnn3-c3ccc(C)cc3)c2=O)cc1  -26.3%
64. CCOc1ccc(Br)cc1S(=O)(=O)N1CCC(C(=O)O)CC1  -26.6%
65. CCOc1ccc(C(CC(=O)O)n2cnnn2)cc1OC (stereo not given)  -29.4%
66. Cc1ccc(C)c(OCc2cc(C(=O)N3CCN(c4cnccn4)CC3)no2)c1  -30.5%
67. Cc1ccc(NC(=O)CN(C)C(=O)c2ccc(Cl)c(S(=O)(=O)NCc3ccco3)c2)cc1  -35%
68. CC(C)(C)c1ccc(C(=O)N2CCC(c3nc(-c4ccc(S(=O)(=O)N5CCCC5)cc4)no3)CC2)cc1  -35.7%
69. Cc1cccc(NC(=O)C2CCN(S(=O)(=O)c3c(C)noc3/C=C/c3ccco3)CC2)c1  -40%
